The values that follow come from PubChem BioAssay (Tox21).

Values joined by “and” are separate entries in the source; they are usually repeats but may differ in a detail not shown here. Identical values can stand only once. Records with an inconclusive call do not appear. Some compounds were tested as several samples or in several runs, with calls that do not always agree. Active and inactive are the calls of the source. Unless noted, the call rests on the fitted dose curve; in most records, active means well fitted curve in the direction sought with a large enough effect in the repeat runs; inconclusive means weak or mixed curves; inactive means no such curve, though single readings can be large; an effect the other way counts as inactive or inconclusive.

In assay [1] the target is Thyrotropin-releasing hormone receptor (Homo sapiens) (UniProt P34981). As to the kind of experiment: qHTS assay to identify small molecule agonists of the thyrotropin-releasing hormone receptor (TRHR) signaling pathway (AID 1346891; calls by dose curve;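 further: HEK293 cells expressing TRHR with calcium dye readout; series mostly up to about 58 µM; on the % scale 0 is the no-effect control and ±100 the full control effect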). The gist of the method:
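HEK293/TRHR cells, 1500 per well, 18 h 37 °C; Ca dye 2 h 37 °C; pin-tool compound addition (agonist mode); kinetic fluorescence 3 min, 1 s reads; 15 concentrations, triplicate.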

Assay [2] in a line: Human pregnane X receptor (PXR) small molecule agonists, qHTS cell viability counter screen (AID 1346977). Further: on the % scale 0 is the no-effect control and ±100 the full control effect; nearly all actives have a fitted effect of over 50% in size. In short, it runs like this:
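Fluorescence read-out (CellTiter-Fluor) of viability in PXR-Luc HepG2 cells, multiplexed with the luciferase agonist read. Compounds in DMSO added after 5hr plating; 24hr total exposure at 37C, 5% CO2.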
A general note: In qHTS, concentration-response curves come from the screen itself.

A short description of assay [3]: Caspase-3/7 induction in HepG2 cells by small molecules, qHTS assay (AID 1346978). Further: on the % scale 0 is the no-effect control and ±100 the full control effect; nearly all actives have a fitted effect of over 15% in size. In short, it runs like this: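 Wild-type HepG2 cells, 2,000/well, settled 5 hr at 37 C and 5% CO2, then compound-treated for 17 hr; caspase-3/7 activity read by luminescent Caspase-Glo 3/7 after 30 min at room temperature.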
Assay [4] can be described thus: Caspase-3/7 induction in CHO-K1 cells by small molecules, qHTS cell viability counter screen (AID 1346979). Further: nearly all actives have a fitted effect of over 35% in size. Further: potency means the concentration at half of the fitted maximal effect. In short, it runs like this:
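CHO-K1 wt, 1,500 cells/well; 5hr pre-incubation 37C/5% CO2; compound pin transfer (DMSO); 16hr exposure; CellTiter-Fluor added, 1hr, fluorescence read.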

Assay [5] is described as follows: Caspase-3/7 induction in CHO-K1 cells by small molecules, qHTS assay (AID 1346980). Further: on the % scale 0 is the no-effect control and ±100 the full control effect; nearly all actives have a fitted effect of over 15% in size. In short, it runs like this:
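Wild-type CHO-K1 cells exposed to compounds for 17hr at 37 C, 5% CO2. Caspase-3/7 activity then measured by Caspase-Glo 3/7 luminescence after 30min at room temperature.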

A short description of assay [6]: Caspase-3/7 induction in HepG2 cells by small molecules, qHTS cell viability counter screen (AID 1346981). Further: series mostly up to about 92 µM; on the % scale 0 is the no-effect control and ±100 the full control effect; nearly all actives have a fitted effect of over 30% in size. The gist of the method: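 HepG2, WT, 2,000 cells/well; 5 hr pre-incubation 37 C/5% CO2; compound pin-transferred from DMSO; 16 hr exposure; CellTiter-Fluor, 1 hr; fluorescence read.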
Assay [7] deals with Nuclear receptor subfamily 1 group I member 2 (Homo sapiens) (UniProt O75469). As to the kind of experiment: Human pregnane X receptor (PXR) small molecule agonists, qHTS assay (AID 1346982). Further: nearly all actives have a fitted effect of over 35% in size. Further: potency means the concentration at half of the fitted maximal effect. On activation: on the % scale 0 is the no-effect control and ±100 the full control effect. In short, it runs like this: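 Luciferase signal from ONE-Glo (30 min, room temperature) measured activation of hPXR-driven CYP3A4 reporter expression in PXR-Luc HepG2 cells treated with compounds for 24 hr at 37 C.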

Assay [8] addresses Acetylcholinesterase (Homo sapiens) (UniProt P22303). As to the kind of experiment: Acetylcholinesterase (AChE) small molecule antagonists: enzyme-based qHTS assay (AID 1347397; calls by dose curve; further: nearly all actives have a fitted effect of over 55% in size; further: potency means the concentration at half of the fitted maximal effect). The conditions noted are these: Potency: AChE enzyme activity inhibition; outcome: AChE enzyme activity inhibition. The gist of the method:
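Recombinant human AChE (50 mU/mL) preincubated with compound 30 min at room temperature; acetylthiocholine plus DTNB then added, and thiocholine formation read colorimetrically after 10 min at room temperature. DMSO served as vehicle control.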

Assay [9] has the same target. As to the kind of experiment: Acetylcholinesterase (AChE) small molecule antagonists: enzyme-based qHTS assay with human liver microsomes (AID 1347399; calls by dose curve; further: on the % scale 0 is the no-effect control and ±100 the full control effect; nearly all actives have a fitted effect of over 60% in size). The conditions noted are these: Potency: qHTS inhibition; outcome: qHTS inhibition. The gist of the method: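 Recombinant human AChE (50 mU/mL in the enzyme mix) and human liver microsomes (0.25 mg/mL final) were preincubated with compound and NADPH (0.25 mg/mL final) for 30 min at 37 C. Acetylthiocholine/DTNB was then added; thiocholine was read colorimetrically after 10 min at room temperature.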

Assay [10] concerns the target Cytochrome P450 2D6 (Homo sapiens) (UniProt P10635). As to the kind of experiment: Cytochrome P450 Family 2 Subfamily D Member 6 (CYP2D6) small molecule antagonists: luciferase reporter qHTS assay (AID 1671196). Further: nearly all actives have a fitted effect of over 50% in size. Further: potency means the concentration at half of the fitted maximal effect. The gist of the method:
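Read-out is luminescence from luciferin formed by CYP2D6 turnover of a proluciferin substrate, recorded as relative luminescence units. Reactions ran 1 h at room temperature after NADPH regeneration solution was added.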

Assay [11] concerns the target Cytochrome P450 2C19 (Homo sapiens) (UniProt P33261). As to the kind of experiment: Cytochrome P450 Family 2 Subfamily C Member 19 (CYP2C19) small molecule antagonists: luciferase reporter qHTS assay (AID 1671197). Further: nearly all actives have a fitted effect of over 65% in size. Further: potency means the concentration at half of the fitted maximal effect. The gist of the method:
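Luminescent readout of CYP2C19 activity: luciferin product detected 20 min after adding detection reagent. Before that, compound and enzyme-substrate mix preincubated 10 min at room temperature; NADPH-regenerating system started a 1 h, 37C reaction. Ketoconazole as positive control.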
A general note: In a reporter assay the amount or activity of a reporter protein is the signal.

Assay [12] has as its target Cytochrome P450 2C9 (Homo sapiens) (UniProt P11712). As to the kind of experiment: Cytochrome P450 Family 2 Subfamily C Member 9 (CYP2C9) small molecule antagonists: luciferase reporter qHTS assay (AID 1671198). Further: nearly all actives have a fitted effect of over 50% in size. Further: potency means the concentration at half of the fitted maximal effect. The gist of the method:
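P450-Glo proluciferin substrate with CYP2C9 enzyme; 10 min RT preincubation, then NADPH regeneration 1 h at 37C; luciferin detection reagent 20 min RT, luminescence in relative luminescence units.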

The target of assay [13] is Cytochrome P450 1A2 (Homo sapiens) (UniProt P05177). As to the kind of experiment: Cytochrome P450 Family 1 Subfamily A Member 2 (CYP1A2) small molecule antagonists: luciferase reporter qHTS assay (AID 1671199). Further: potency means the concentration at half of the fitted maximal effect; nearly all actives have a fitted effect of over 50% in size. The gist of the method:
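P450-Glo CYP1A2, 1536-well qHTS: enzyme/proluciferin substrate + cpd (DMSO), 10 min RT; NADPH regen, 1 h RT; detection reagent, 20 min; luminescence, RLU.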

Assay [14] deals with Voltage-gated inwardly rectifying potassium channel KCNH2 (Homo sapiens) (UniProt Q12809). As to the kind of experiment: Human Ether-a-go-go-Related Gene (hERG) channel small molecule antagonists: fluorescence cell-based qHTS assay (AID 1671200). The gist of the method:
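Read-out: thallium influx as a surrogate for potassium, tracked as fluorescence (480 nm ex/540 nm em) every second for 2 min after Stimulus Buffer addition in dye-loaded hERG-U2OS cells.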

Assay [15] concerns the target Cytochrome P450 3A4 (Homo sapiens) (UniProt P08684). As to the kind of experiment: Cytochrome P450 Family 3 Subfamily A Member 4 (CYP3A4) small molecule antagonists: luciferase reporter qHTS assay (AID 1671201). Further: nearly all actives have a fitted effect of over 50% in size. Further: potency means the concentration at half of the fitted maximal effect. In short, it runs like this: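 Luminescent readout (RLU) proportional to CYP3A4 activity, from luciferin generated off a proluciferin substrate. Enzyme–substrate mix plus compound 10 min at room temp, NADPH regeneration 1 h, detection reagent 20 min.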

Assay [16] addresses Nuclear receptor subfamily 1 group I member 2 (Rattus norvegicus) (UniProt Q9R1A7). As to the kind of experiment: Rat pregnane X receptor (rPXR) activation by small molecules, qHTS assay (AID 1346983). Further: on the % scale 0 is the no-effect control and ±100 the full control effect; nearly all actives have a fitted effect of over 20% in size. The conditions noted are these: rPXR luciferase reporter cells, One-Glo luminescence, 24 h; stronger effect = higher value. The gist of the method: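 Cell-based rPXR activation assay: rPXR cells, 2,000 per well, rested 5hr at 37 C, then exposed to compounds in DMSO for 24 hr at 37 C. Luciferase activity read by One-Glo luminescence after 30 min at room temperature.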

The target of assay [17] is Acetylcholinesterase (Homo sapiens) (UniProt P22303). As to the kind of experiment: Acetylcholinesterase (AChE) small molecule antagonists: fluorescence cell-based qHTS assay (AID 1347398; calls by dose curve; further: nearly all actives have a fitted effect of over 50% in size; further: potency means the concentration at half of the fitted maximal effect). The conditions noted are these: Potency: AChE activity; outcome: AChE activity. The gist of the method: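 SH-SY5Y cells (2000/well), attached overnight, incubated with compound 30 min at 37 C. Acetylthiocholine plus Thiolite Green then added for 40 min at room temperature. Thiocholine fluorescence (Ex/Em 490/520 nm) reports cellular AChE activity.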
Chain of Acetylcholinesterase (Homo sapiens) (P22303 whole entry, looked up): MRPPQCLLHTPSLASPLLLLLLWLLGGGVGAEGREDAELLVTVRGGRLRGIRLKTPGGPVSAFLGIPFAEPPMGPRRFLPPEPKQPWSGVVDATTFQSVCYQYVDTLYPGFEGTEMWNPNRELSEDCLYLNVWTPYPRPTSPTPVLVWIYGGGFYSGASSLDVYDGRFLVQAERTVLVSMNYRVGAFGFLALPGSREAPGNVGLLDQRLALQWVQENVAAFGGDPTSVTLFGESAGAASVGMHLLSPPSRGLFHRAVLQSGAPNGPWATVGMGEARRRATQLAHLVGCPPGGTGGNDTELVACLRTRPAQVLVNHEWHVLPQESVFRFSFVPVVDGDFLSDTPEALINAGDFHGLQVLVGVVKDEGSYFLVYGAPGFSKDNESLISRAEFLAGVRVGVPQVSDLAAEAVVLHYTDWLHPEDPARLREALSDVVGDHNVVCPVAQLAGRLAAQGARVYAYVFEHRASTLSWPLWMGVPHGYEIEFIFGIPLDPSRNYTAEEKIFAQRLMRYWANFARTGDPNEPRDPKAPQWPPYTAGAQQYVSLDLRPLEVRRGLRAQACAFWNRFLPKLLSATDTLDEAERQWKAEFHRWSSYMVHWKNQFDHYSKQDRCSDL

Assay [18] concerns the target Nuclear receptor subfamily 1 group I member 2 (Homo sapiens) (UniProt O75469). As to the kind of experiment: Human pregnane X receptor (PXR) activation by small molecules, qHTS assay (AID 1346985). Further: on the % scale 0 is the no-effect control and ±100 the full control effect; nearly all actives have a fitted effect of over 40% in size. The gist of the method:
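DPX-2 cells (HepG2 co-transfected with a PXR response element and a CYP3A4-promoter luciferase construct) were seeded at 2,000 per well, rested 5 hr at 37C, then exposed to DMSO-dissolved compounds for 24 hr. Activation was read as luciferase luminescence.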

The target in assay [19] is Acetylcholinesterase (Homo sapiens) (UniProt P22303). As to the kind of experiment: Acetylcholinesterase (AChE) small molecule antagonists: colormetric cell-based qHTS assay (AID 1347395; calls by dose curve; further: nearly all actives have a fitted effect of over 30% in size; further: potency means the concentration at half of the fitted maximal effect). In short, it runs like this: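 SH-SY5Y cells; cpd 30 min 37 C; + DTNB/acetylthiocholine, 90 min 37 C; colorimetric thiocholine read; qHTS.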

Chain of Voltage-gated inwardly rectifying potassium channel KCNH2 (Homo sapiens) (Q12809 whole entry, looked up): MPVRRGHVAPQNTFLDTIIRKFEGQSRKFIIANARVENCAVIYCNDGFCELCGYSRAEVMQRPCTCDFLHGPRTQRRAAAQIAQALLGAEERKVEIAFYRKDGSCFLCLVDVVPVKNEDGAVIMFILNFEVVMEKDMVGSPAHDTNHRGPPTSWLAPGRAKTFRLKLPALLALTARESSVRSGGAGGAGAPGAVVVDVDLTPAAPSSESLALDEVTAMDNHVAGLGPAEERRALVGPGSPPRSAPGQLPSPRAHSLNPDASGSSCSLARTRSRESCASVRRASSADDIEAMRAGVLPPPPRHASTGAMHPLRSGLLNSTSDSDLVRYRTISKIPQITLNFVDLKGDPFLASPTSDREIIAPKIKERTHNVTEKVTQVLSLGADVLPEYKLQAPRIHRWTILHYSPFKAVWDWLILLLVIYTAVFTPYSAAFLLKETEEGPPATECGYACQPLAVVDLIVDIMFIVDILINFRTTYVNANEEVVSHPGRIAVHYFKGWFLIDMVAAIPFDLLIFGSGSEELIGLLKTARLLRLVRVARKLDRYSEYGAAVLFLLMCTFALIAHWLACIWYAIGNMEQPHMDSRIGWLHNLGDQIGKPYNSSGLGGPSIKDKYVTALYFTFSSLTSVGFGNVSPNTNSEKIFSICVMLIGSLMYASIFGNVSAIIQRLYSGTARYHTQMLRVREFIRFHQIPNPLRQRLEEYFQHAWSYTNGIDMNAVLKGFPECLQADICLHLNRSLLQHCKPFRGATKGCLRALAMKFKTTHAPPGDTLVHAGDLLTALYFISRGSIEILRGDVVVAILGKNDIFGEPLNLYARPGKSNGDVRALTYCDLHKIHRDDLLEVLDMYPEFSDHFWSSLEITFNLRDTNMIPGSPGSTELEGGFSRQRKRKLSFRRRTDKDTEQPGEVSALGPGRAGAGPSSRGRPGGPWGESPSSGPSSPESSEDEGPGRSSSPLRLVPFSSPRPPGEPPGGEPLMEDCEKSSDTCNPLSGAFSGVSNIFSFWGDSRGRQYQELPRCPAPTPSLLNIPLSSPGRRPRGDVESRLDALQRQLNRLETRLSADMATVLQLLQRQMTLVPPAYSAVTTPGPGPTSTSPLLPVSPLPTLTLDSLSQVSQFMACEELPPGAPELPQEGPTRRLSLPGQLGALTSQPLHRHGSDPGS
Chain of Cytochrome P450 2D6 (Homo sapiens) (P10635 whole entry, looked up): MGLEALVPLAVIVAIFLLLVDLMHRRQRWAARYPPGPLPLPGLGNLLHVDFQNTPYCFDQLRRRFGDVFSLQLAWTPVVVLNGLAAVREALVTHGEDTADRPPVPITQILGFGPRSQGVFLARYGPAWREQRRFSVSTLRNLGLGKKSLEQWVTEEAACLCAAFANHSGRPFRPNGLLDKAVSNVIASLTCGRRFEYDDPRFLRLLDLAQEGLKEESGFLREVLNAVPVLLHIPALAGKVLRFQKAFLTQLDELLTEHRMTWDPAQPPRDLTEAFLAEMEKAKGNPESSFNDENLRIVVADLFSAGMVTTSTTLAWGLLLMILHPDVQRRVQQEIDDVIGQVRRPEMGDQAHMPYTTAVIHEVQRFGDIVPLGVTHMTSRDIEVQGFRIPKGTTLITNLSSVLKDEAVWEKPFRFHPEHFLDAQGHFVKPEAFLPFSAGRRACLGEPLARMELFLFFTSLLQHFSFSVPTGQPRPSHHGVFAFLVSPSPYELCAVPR
Chain of Thyrotropin-releasing hormone receptor (Homo sapiens) (P34981 whole entry, looked up): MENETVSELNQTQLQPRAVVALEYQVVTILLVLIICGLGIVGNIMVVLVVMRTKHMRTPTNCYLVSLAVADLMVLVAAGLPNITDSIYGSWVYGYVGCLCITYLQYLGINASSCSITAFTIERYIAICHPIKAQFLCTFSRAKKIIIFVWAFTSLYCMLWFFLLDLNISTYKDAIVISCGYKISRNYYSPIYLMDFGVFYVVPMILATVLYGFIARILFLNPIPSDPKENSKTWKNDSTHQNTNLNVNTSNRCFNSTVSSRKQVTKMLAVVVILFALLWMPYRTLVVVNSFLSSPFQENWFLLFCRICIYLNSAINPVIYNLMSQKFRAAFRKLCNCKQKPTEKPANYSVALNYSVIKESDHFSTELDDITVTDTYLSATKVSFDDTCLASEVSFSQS
Chain of Nuclear receptor subfamily 1 group I member 2 (Rattus norvegicus) (Q9R1A7 whole entry, looked up): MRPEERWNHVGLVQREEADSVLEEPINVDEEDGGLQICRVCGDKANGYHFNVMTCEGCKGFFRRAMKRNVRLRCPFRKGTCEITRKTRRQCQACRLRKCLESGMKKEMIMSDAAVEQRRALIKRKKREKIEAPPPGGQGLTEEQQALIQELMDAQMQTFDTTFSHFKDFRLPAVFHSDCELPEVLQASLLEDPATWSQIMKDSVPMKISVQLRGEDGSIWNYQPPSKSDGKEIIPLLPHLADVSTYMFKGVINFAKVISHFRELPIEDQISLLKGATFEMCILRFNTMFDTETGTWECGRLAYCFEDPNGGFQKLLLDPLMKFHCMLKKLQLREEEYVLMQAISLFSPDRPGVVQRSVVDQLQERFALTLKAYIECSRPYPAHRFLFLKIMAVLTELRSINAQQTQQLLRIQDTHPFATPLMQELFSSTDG
Chain of Cytochrome P450 1A2 (Homo sapiens) (P05177 whole entry, looked up): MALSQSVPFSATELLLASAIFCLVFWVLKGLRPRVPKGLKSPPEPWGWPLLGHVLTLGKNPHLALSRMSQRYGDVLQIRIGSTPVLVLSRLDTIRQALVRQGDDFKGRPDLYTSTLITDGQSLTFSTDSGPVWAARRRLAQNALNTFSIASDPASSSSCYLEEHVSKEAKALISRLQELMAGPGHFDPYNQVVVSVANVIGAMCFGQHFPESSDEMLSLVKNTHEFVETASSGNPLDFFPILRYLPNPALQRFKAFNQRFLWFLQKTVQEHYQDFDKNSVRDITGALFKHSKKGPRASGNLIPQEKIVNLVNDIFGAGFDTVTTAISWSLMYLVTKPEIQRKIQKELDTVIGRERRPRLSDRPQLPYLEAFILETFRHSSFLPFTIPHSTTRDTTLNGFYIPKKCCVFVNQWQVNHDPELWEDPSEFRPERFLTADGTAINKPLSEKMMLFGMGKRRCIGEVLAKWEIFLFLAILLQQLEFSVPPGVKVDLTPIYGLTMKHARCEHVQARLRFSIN
Chain of Cytochrome P450 2C9 (Homo sapiens) (P11712 whole entry, looked up): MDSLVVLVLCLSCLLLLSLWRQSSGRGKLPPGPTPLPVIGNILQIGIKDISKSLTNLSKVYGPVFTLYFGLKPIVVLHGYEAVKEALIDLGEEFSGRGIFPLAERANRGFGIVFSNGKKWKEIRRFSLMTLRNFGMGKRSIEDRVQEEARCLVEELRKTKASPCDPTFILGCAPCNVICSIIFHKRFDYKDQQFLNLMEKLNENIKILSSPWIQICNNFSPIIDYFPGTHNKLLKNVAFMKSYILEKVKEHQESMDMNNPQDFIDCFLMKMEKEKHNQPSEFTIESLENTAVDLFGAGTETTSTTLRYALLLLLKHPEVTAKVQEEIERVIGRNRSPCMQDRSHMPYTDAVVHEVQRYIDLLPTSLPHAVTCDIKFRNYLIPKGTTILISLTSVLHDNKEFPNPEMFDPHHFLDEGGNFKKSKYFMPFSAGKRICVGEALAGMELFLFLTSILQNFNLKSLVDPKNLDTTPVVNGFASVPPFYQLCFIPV
Chain of Cytochrome P450 3A4 (Homo sapiens) (P08684 whole entry, looked up): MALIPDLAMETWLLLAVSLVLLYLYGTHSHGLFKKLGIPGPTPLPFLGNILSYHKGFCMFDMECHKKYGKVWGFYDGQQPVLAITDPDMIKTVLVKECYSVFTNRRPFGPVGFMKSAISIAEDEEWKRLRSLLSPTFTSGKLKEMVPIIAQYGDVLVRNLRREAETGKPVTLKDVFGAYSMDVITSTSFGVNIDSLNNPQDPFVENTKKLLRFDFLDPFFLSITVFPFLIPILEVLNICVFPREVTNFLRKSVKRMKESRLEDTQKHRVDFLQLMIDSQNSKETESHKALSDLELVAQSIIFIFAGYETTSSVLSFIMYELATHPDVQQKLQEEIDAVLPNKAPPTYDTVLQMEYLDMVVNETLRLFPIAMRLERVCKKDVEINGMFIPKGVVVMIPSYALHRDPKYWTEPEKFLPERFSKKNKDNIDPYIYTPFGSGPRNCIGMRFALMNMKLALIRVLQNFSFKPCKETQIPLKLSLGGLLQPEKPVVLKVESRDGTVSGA

For the molecule `Cc1cccc2sc3nncn3c12`, the call in [1], in assay [3] and in [5] was inactive. For the same molecule, the Potency result in [2], in assay [4], in assay [6], in [8], in assay [9] and in assay [11] was “inactive” each time. The Potency entry in assay [12] and in assay [14] was “inactive” throughout. The Potency in assay [7] is 34.4 µM (active); in [10], 15.9 µM (active); in assay [13], 31.7 µM (active); in assay [15], 20 µM (active).
Take `CC(C)(C)c1cc(O)ccc1O`: the molecule was classed as inactive in assay [1], in [3] and in assay [5]. In addition, the Potency result in [2], in assay [6], in [8], in assay [9], in [14] and in [15] was “inactive” in each case. In addition, the Potency in [4] was 43.3 µM (active) and 61.1 µM (active); in assay [10] it was 63.3 µM (active) and inactive; in [11], 39.9 µM (active) and 56.4 µM (active); in assay [12], 31.7 µM (active); in [13], 39.9 µM (active). Also, in assay [16], the max activation was -1.85% (inactive).
Take `CCCCCCCCBr`: the outcome in assay [1], in assay [3] and in assay [5] was inactive. The Potency result in [2], in [4], in assay [6], in assay [7], in [8] and in assay [17] was “inactive” each time. The Potency entry in assay [9], in [10], in assay [12], in [14] and in assay [15] was “inactive” each time.
On to `ClC(Cl)(Cl)Cl`, for which the molecule was classed as inactive in assay [1], in [3] and in [5]. Besides, the Potency result in [2], in assay [6], in assay [7], in assay [18], in assay [19] and in assay [8] was “inactive” each time. Also, the Potency result in [17], in assay [9], in [10], in assay [11], in [12] and in assay [14] was “inactive” in each case. The Potency result in assay [15] was “inactive”. In addition, in [16], the max activation is -2.8% (inactive).
Turning to `C/C=C/CC#N`, the molecule was classed as inactive in assay [1], in [3] and in [5]. Besides, the Potency result in [2], in assay [4], in assay [6], in [19], in assay [8] and in assay [17] was “inactive” each time. In addition, the Potency result in assay [9], in assay [10], in assay [11], in [12], in assay [14] and in assay [15] was “inactive” throughout. The Potency in assay [13] is 36.4 µM (active).
For `CC[C@@H](CO)NC(=O)[C@@H]1C=C2c3cccc4c3c(cn4C)C[C@H]2N(C)C1`, the result in [1], in assay [3] and in assay [5] was inactive. Further, the Potency entry in [2], in [4], in assay [6], in [18], in assay [9] and in assay [11] was “inactive” in each case. For the same molecule, the Potency entry in assay [14] was “inactive”. Besides, the max activation in assay [16] was 4.36% (inactive). Moreover, the Potency was 2.45 µM (active) in [19], 4.36 µM (active) in [8], 1.1 µM (active) in assay [17] and 6.92 µM (active) in assay [10].
